# B1: unnamed (peptide)
# chain: SKIRPTPRKPSRMAT
# Molecular target: AgAbp1
# Assay: SPOT peptide array binding signal intensity (averaged, normalized) (arbitrary units (background-subtracted, floor 0; scale differs between SH3 domains)); higher = stronger binding of the SH3 domain to the peptide
# In short: (§1)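 Binding signal is given in arbitrary units that differ between domains and is the normalized, background-subtracted spot intensity averaged across replicates. Each GST-SH3 fusion from one of four yeast species was made in E. coli BL21(DE3), purified on glutathione Sepharose and incubated at 10 μg/ml overnight at 4°C on cellulose-bound synthetic 15-mer peptides in which cysteines were replaced by serines. Detection used anti-GST antibody, an HRP anti-mouse secondary and luminol, followed by imaging and Genespotter quantification.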
row,Binder,SPOT peptide array binding signal intensity
1,B1,1550

# Molecular target: AgBbc1
# Assay: as above
# In short: as §1
row,Binder,SPOT peptide array binding signal intensity
1,B1,642

# Molecular target: AgBem1-D1
# Assay: as above
# In short: as §1
row,Binder,SPOT peptide array binding signal intensity
1,B1,47

# Molecular target: AgBzz1-D1
# Assay: as above
# In short: as §1
row,Binder,SPOT peptide array binding signal intensity
1,B1,77

# Molecular target: AgBzz1-D2
# Assay: as above
# In short: as §1
row,Binder,SPOT peptide array binding signal intensity
1,B1,53

# Molecular target: AgCyk3
# Assay: as above
# In short: as §1
row,Binder,SPOT peptide array binding signal intensity
1,B1,3

# Molecular target: AgFus1
# Assay: as above
# In short: as §1
row,Binder,SPOT peptide array binding signal intensity
1,B1,40

# Molecular target: AgHof1
# Assay: as above
# In short: as §1
row,Binder,SPOT peptide array binding signal intensity
1,B1,69.2

# Molecular target: AgHse1
# Assay: as above
# In short: as §1
row,Binder,SPOT peptide array binding signal intensity
1,B1,263

# Molecular target: AgLsb1
# Assay: as above
# In short: as §1
row,Binder,SPOT peptide array binding signal intensity
1,B1,69.2

# Molecular target: AgLsb4
# Assay: as above
# In short: as §1
row,Binder,SPOT peptide array binding signal intensity
1,B1,176

# Molecular target: AgMyo5
# Assay: as above
# In short: as §1
row,Binder,SPOT peptide array binding signal intensity
1,B1,7

# Molecular target: AgNbp2
# Assay: as above
# In short: as §1
row,Binder,SPOT peptide array binding signal intensity
1,B1,1050

# Molecular target: AgRvs167
# Assay: as above
# In short: as §1
row,Binder,SPOT peptide array binding signal intensity
1,B1,9.17

# Molecular target: AgSho1
# Assay: as above
# In short: as §1
row,Binder,SPOT peptide array binding signal intensity
1,B1,39.5

# Molecular target: AgSla1-D1-D2
# Assay: as above
# In short: as §1
row,Binder,SPOT peptide array binding signal intensity
1,B1,100

# Molecular target: AgSla1-D3
# Assay: as above
# In short: as §1
row,Binder,SPOT peptide array binding signal intensity
1,B1,23.8

# Molecular target: CaAbp1-D1
# Assay: as above
# In short: as §1
row,Binder,SPOT peptide array binding signal intensity
1,B1,3050

# Molecular target: CaAbp1-D2
# Assay: as above
# In short: as §1
row,Binder,SPOT peptide array binding signal intensity
1,B1,5280

# Molecular target: CaBbc1
# Assay: as above
# In short: as §1
row,Binder,SPOT peptide array binding signal intensity
1,B1,806

# Molecular target: CaBem1-D1
# Assay: as above
# In short: as §1
row,Binder,SPOT peptide array binding signal intensity
1,B1,34.5

# Molecular target: CaBzz1-D1
# Assay: as above
# In short: as §1
row,Binder,SPOT peptide array binding signal intensity
1,B1,270

# Molecular target: CaBzz1-D2
# Assay: as above
# In short: as §1
row,Binder,SPOT peptide array binding signal intensity
1,B1,208

# Molecular target: CaCyk3
# Assay: as above
# In short: as §1
row,Binder,SPOT peptide array binding signal intensity
1,B1,108

# Molecular target: CaFus1
# Assay: as above
# In short: as §1
row,Binder,SPOT peptide array binding signal intensity
1,B1,208

# Molecular target: CaHof1
# Assay: as above
# In short: as §1
row,Binder,SPOT peptide array binding signal intensity
1,B1,2.5

# Molecular target: CaHse1
# Assay: as above
# In short: as §1
row,Binder,SPOT peptide array binding signal intensity
1,B1,30.5

# Molecular target: CaLsb1
# Assay: as above
# In short: as §1
row,Binder,SPOT peptide array binding signal intensity
1,B1,2.75

# Molecular target: CaLsb4
# Assay: as above
# In short: as §1
row,Binder,SPOT peptide array binding signal intensity
1,B1,2040

# Molecular target: CaMyo5
# Assay: as above
# In short: as §1
row,Binder,SPOT peptide array binding signal intensity
1,B1,8.5

# Molecular target: CaNbp2
# Assay: as above
# In short: as §1
row,Binder,SPOT peptide array binding signal intensity
1,B1,437

# Molecular target: CaRvs167
# Assay: as above
# In short: as §1
row,Binder,SPOT peptide array binding signal intensity
1,B1,110

# Molecular target: CaRvs167-3
# Assay: as above
# In short: as §1
row,Binder,SPOT peptide array binding signal intensity
1,B1,23

# Molecular target: CaSho1
# Assay: as above
# In short: as §1
row,Binder,SPOT peptide array binding signal intensity
1,B1,60

# Molecular target: CaSla1-D1-D2
# Assay: as above
# In short: as §1
row,Binder,SPOT peptide array binding signal intensity
1,B1,1470

# Molecular target: CaSla1-D3
# Assay: as above
# In short: as §1
row,Binder,SPOT peptide array binding signal intensity
1,B1,104

# Molecular target: ScAbp1
# Assay: as above
# In short: as §1
row,Binder,SPOT peptide array binding signal intensity
1,B1,1260

# Molecular target: ScBbc1
# Assay: as above
# In short: as §1
row,Binder,SPOT peptide array binding signal intensity
1,B1,73.5

# Molecular target: ScBem1-D1
# Assay: as above
# In short: as §1
row,Binder,SPOT peptide array binding signal intensity
1,B1,14

# Molecular target: ScBzz1-D1
# Assay: as above
# In short: as §1
row,Binder,SPOT peptide array binding signal intensity
1,B1,32.5

# Molecular target: ScBzz1-D2
# Assay: as above
# In short: as §1
row,Binder,SPOT peptide array binding signal intensity
1,B1,39

# Molecular target: ScCyk3
# Assay: as above
# In short: as §1
row,Binder,SPOT peptide array binding signal intensity
1,B1,25

# Molecular target: ScFus1
# Assay: as above
# In short: as §1
row,Binder,SPOT peptide array binding signal intensity
1,B1,21

# Molecular target: ScHof1
# Assay: as above
# In short: as §1
row,Binder,SPOT peptide array binding signal intensity
1,B1,10

# Molecular target: ScHse1
# Assay: as above
# In short: as §1
row,Binder,SPOT peptide array binding signal intensity
1,B1,1130

# Molecular target: ScLsb1
# Assay: as above
# In short: as §1
row,Binder,SPOT peptide array binding signal intensity
1,B1,328

# Molecular target: ScLsb2
# Assay: as above
# In short: as §1
row,Binder,SPOT peptide array binding signal intensity
1,B1,3.5

# Molecular target: ScLsb3
# Assay: as above
# In short: as §1
row,Binder,SPOT peptide array binding signal intensity
1,B1,2130

# Molecular target: ScLsb4
# Assay: as above
# In short: as §1
row,Binder,SPOT peptide array binding signal intensity
1,B1,117

# Molecular target: ScMyo3
# Assay: as above
# In short: as §1
row,Binder,SPOT peptide array binding signal intensity
1,B1,0.5

# Molecular target: ScMyo5
# Assay: as above
# In short: as §1
row,Binder,SPOT peptide array binding signal intensity
1,B1,4

# Molecular target: ScNbp2
# Assay: as above
# In short: as §1
row,Binder,SPOT peptide array binding signal intensity
1,B1,1100

# Molecular target: ScPex13
# Assay: as above
# In short: as §1
row,Binder,SPOT peptide array binding signal intensity
1,B1,124

# Molecular target: ScRvs167
# Assay: as above
# In short: as §1
row,Binder,SPOT peptide array binding signal intensity
1,B1,865

# Molecular target: ScSho1
# Assay: as above
# In short: as §1
row,Binder,SPOT peptide array binding signal intensity
1,B1,346

# Molecular target: ScSla1-D1-D2
# Assay: as above
# In short: as §1
row,Binder,SPOT peptide array binding signal intensity
1,B1,2180

# Molecular target: ScSla1-D3
# Assay: as above
# In short: as §1
row,Binder,SPOT peptide array binding signal intensity
1,B1,202

# Molecular target: SpAbp1-D1
# Assay: as above
# In short: as §1
row,Binder,SPOT peptide array binding signal intensity
1,B1,1300

# Molecular target: SpBbc1
# Assay: as above
# In short: as §1
row,Binder,SPOT peptide array binding signal intensity
1,B1,27.5

# Molecular target: SpBzz1-D1
# Assay: as above
# In short: as §1
row,Binder,SPOT peptide array binding signal intensity
1,B1,284

# Molecular target: SpBzz1-D2
# Assay: as above
# In short: as §1
row,Binder,SPOT peptide array binding signal intensity
1,B1,1.5

# Molecular target: SpCyk3
# Assay: as above
# In short: as §1
row,Binder,SPOT peptide array binding signal intensity
1,B1,6

# Molecular target: SpHof1
# Assay: as above
# In short: as §1
row,Binder,SPOT peptide array binding signal intensity
1,B1,107

# Molecular target: SpHof1-2
# Assay: as above
# In short: as §1
row,Binder,SPOT peptide array binding signal intensity
1,B1,43

# Molecular target: SpHof1-3
# Assay: as above
# In short: as §1
row,Binder,SPOT peptide array binding signal intensity
1,B1,235

# Molecular target: SpHse1
# Assay: as above
# In short: as §1
row,Binder,SPOT peptide array binding signal intensity
1,B1,180

# Molecular target: SpLsb1
# Assay: as above
# In short: as §1
row,Binder,SPOT peptide array binding signal intensity
1,B1,5

# Molecular target: SpLsb4
# Assay: as above
# In short: as §1
row,Binder,SPOT peptide array binding signal intensity
1,B1,3850

# Molecular target: SpMyo1
# Assay: as above
# In short: as §1
row,Binder,SPOT peptide array binding signal intensity
1,B1,9.5

# Molecular target: SpNbp2
# Assay: as above
# In short: as §1
row,Binder,SPOT peptide array binding signal intensity
1,B1,178

# Molecular target: SpPex13
# Assay: as above
# In short: as §1
row,Binder,SPOT peptide array binding signal intensity
1,B1,30

# Molecular target: SpRvs167
# Assay: as above
# In short: as §1
row,Binder,SPOT peptide array binding signal intensity
1,B1,957

# Molecular target: SpSla1-D1-D2
# Assay: as above
# In short: as §1
row,Binder,SPOT peptide array binding signal intensity
1,B1,33

# Molecular target: SpSla1-D3
# Assay: as above
# In short: as §1
row,Binder,SPOT peptide array binding signal intensity
1,B1,49.5

# Reference: the supplement of paper PMC4466140
